# Records with an inconclusive call do not appear. Activity calls are given as the source filed them. The call rests on the fitted dose curve; in most records, active means well fitted activation curve with a large enough effect in the signal ratio in the repeat runs, with a control signal flat (not every such curve was filed as active); inconclusive means weak or mixed curves, or effect the other way; inactive means no such curve, though single readings can be large or run the other way; the % refers to the signal ratio.
# Molecular target: Androgen receptor (Homo sapiens) (UniProt P10275)
# Experiment: qHTS assay to identify small molecule agonists of the androgen receptor (AR) signaling pathway (AID 743036)
# Conditions: HEK293 AR-UAS-bla GripTite, beta-lactamase FRET ratio, 16 h; series mostly up to 62.4 µM
# Text: U.S. Tox21 Program National Center for Advancing Translational Sciences [NCATS] NIH Chemical Genomics Center [NCGC] U.S. Environmental Protection Agency [EPA] National Institutes of Environmental Health Sciences [NIEHS] National Toxicology Program [NTP] U.S. Food and Drug Administration [FDA] Tox21 Assay Overview: Androgen receptor (AR), a nuclear hormone receptor, plays a critical role in AR-dependent prostate cancer and other androgen related diseases. Endocrine disrupting chemicals (EDCs) and their interactions with steroid hormone receptors like AR may cause disruption of normal endocrine function as well as interfere with metabolic homeostasis, reproduction, developmental and behavioral functions. To identify the compounds that activate AR signaling, GeneBLAzer AR-UAS-bla-GripTite cell line (Invitrogen, Carlsbad, CA, USA) containing a beta-lactamase reporter gene under the control of an Upstream Activator Sequence (UAS) stably integrated into HEK293 cells was used to screen the Tox21 10K compound library.
# Tox21 Assay Protocol Summary: AR-bla cells were dispensed at 2,000 cells/6 uL/well of assay medium into black wall/clear-bottom 1536-well plates using a Multidrop Combi (ThermoFisher Scientific, Waltham, MA) dispenser. After the assay plates were incubated at 37C and 5% CO2 for 4 h, 23 nL of compounds dissolved in DMSO, positive controls or DMSO only was transferred to the assay plate by a Pintool station (Kalypsys, San Diego, CA). The plates were incubated at 37C and 5% CO2 for 16 h. Then 1 uL of LiveBLAzerTM B/G FRET substrate was added using a Bioraptr Flying Reagent Dispenser (FRD) workstation (Beckman Coulter, Indianapolis, IN, USA). The plates were incubated at room temperature for 2 h, and fluorescence intensity was measured by an Envision plate reader (PerkinElmer, Shelton, CT).
# Chain of Androgen receptor (Homo sapiens) (P10275 whole entry, looked up): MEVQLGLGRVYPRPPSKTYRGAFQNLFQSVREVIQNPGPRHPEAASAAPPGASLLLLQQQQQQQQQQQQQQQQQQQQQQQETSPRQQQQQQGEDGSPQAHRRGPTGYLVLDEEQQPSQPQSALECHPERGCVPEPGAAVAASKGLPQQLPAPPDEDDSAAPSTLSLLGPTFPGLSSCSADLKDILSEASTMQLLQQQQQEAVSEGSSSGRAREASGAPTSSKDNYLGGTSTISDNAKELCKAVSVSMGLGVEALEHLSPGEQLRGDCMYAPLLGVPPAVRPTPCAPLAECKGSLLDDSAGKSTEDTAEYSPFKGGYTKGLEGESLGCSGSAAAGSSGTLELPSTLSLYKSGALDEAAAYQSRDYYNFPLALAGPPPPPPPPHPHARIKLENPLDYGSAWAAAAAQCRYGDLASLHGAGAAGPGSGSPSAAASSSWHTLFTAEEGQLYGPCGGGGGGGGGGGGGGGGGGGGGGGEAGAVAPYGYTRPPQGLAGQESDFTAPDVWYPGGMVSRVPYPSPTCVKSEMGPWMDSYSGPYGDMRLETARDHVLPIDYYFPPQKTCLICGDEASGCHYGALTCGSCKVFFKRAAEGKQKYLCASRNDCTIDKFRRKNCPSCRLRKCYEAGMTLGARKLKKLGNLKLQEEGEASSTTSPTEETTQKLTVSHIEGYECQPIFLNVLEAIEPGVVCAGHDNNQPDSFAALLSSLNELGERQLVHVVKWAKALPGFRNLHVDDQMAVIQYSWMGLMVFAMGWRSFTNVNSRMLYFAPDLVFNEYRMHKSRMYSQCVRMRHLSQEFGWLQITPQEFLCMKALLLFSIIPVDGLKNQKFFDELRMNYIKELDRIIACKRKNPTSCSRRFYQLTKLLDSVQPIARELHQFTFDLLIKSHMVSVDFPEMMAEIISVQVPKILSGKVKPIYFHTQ
row,Structure (SMILES),outcome
1,c1cc2c3c(cccc3c1)CC2,inactive
2,CCNc1nc(NC(C)C)nc(SC)n1,inactive
3,Cc1[nH]c(=O)n(C(C)(C)C)c(=O)c1Cl,inactive
4,CCCCN(CC)C(=O)SCCC,inactive
5,O=c1ccc(=O)[nH][nH]1,inactive
6,C=C(C)CCl,inactive
7,CCCN(CCC)c1c([N+](=O)[O-])cc(C(F)(F)F)cc1[N+](=O)[O-],inactive
8,COCCl,inactive
9,CCCC1COC(Cn2cncn2)(c2ccc(Cl)cc2Cl)O1 (centres undefined),inactive
10,c1ccc(-c2ccccc2)cc1,inactive
11,O=c1[nH]c(=O)[nH]c(=O)[nH]1,inactive
12,[N-]=[N+]=[N-],inactive
13,O=C(NC(=O)c1c(F)cccc1F)Nc1cc(Cl)c(OC(F)(F)C(F)C(F)(F)F)cc1Cl (centres undefined),inactive
14,CCN(CC)c1ccccc1,inactive
